About 9,100 (2.5%) of roughly 360,000 compounds were called active. About 4% were inconclusive and are not listed. Rule as the data show it: active = max response below about -50%; inconclusive = no clear call, values can overlap the other calls; inactive = above that. Many of the other results were omitted from the sample, so actives are more common in it than they were.
Biological target: D(3) dopamine receptor (Homo sapiens) (UniProt P35462)
Assay: qHTS of D3 Dopamine Receptor Antagonist: qHTS
Conditions: D3R cells, DiscoveRx beta-arrestin luminescence, antagonist mode; active compounds read low
Outline: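 Cells expressing the human receptor were seeded at 1500 cells/well, incubated overnight at 37 degrees C in 5% CO2, then exposed to library compounds with dopamine controls for 90 minutes at 37 degrees C before luminescent detection.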
% is scaled to controls: 0 for no effect and ±100 for the full control effect.

Sequence of D(3) dopamine receptor (Homo sapiens) (P35462 whole entry, looked up): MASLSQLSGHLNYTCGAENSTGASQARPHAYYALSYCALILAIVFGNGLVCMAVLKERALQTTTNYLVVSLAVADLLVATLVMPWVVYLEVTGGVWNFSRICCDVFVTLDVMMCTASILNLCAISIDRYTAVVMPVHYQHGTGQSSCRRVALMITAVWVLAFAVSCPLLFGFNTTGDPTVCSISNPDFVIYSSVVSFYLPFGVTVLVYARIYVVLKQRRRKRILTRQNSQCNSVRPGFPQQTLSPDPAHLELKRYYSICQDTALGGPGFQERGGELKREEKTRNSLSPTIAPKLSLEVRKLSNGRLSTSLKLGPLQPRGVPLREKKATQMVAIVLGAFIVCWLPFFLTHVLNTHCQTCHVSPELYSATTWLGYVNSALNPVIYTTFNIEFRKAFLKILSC

Structure (SMILES) | max response, negative = inhibition
c1ccc2c(c1)CSc1sccc1C2=C1CCNCC1 | -65.7% (active)
CCc1nc2c(OCCOc3ccccc3)cccn2c1N(C=O)Cc1ccc(OC)cc1 | 12.7% (inactive)
COc1ccc(C(C)C)cc1-c1ccc2nncn2c1 | -20% (inactive)
COc1ccc(NC(=O)c2sc(=O)n(Cc3ccc(S(=O)(=O)N(C)C)cc3)c2C)cc1 | 14.5% (inactive)
CCN(CC)c1ccc([N+](=O)[O-])cc1C(=O)O | 9.06% (inactive)
Cc1cccc(C)c1NC(=O)CN1CCN(c2ccc(F)cc2)CC1 | -14.3% (inactive)
O=C(CSc1cccc[n+]1[O-])c1ccc(Cl)cc1 | -3.66% (inactive)
CCOC(=O)[C@]12CCCC=C1N(CCC1=CCCCC1)C(=O)[C@H](CC(=O)N1CCCCC1)C2 | 6.86% (inactive)
O=C1NC[C@H](CCCCN2CCN(CCc3ccccc3)C(=O)C2=O)N(CC2CCCCC2)C1=O | 2.55% (inactive)
COc1ccc(C(=O)N2CCCCC2c2cc(C(=O)Nc3ccc(F)c(Cl)c3)no2)cc1 (stereo not drawn) | -6.17% (inactive)
NC(=O)NC(CC(=O)NNC(=O)c1ccccn1)c1ccc(Cl)cc1 (stereo not drawn) | -12.6% (inactive)
CCCC(=O)C1CCN(Cc2ccccc2)CC1 | -29.3% (inactive)
Cn1c(CCCOc2ccc(Cl)cc2Cl)n[nH]c1=S | 10.4% (inactive)
Cc1ccc(NC(=O)CN2CCc3ccccc3C2)cc1 | -84.2% (active)
COc1ccc([C@H]2CC(=O)C=C(c3ccc(C)cc3)C2)cc1 | -60.5% (active)
COC(=O)c1ccc2nc(-c3ccc(Cl)cc3)c(Cc3cccc(F)c3)n2c1 | 88.8% (inactive)
Cc1cc(C(=O)NC2CCN(Cc3ccccc3)CC2)n[nH]1 | -81.2% (active)
O=S(=O)(c1ccc(OCC(O)CN2CCN(c3ccccc3Cl)CC2)cc1)N1CCOCC1 (stereo not drawn) | -73% (active)
CC1(Oc2cccc(F)c2)CCN(Cc2ccccc2OC(F)F)C1 (stereo not drawn) | -21.8% (inactive)
COc1ccc(C(=O)N2CCC(C(=O)Nc3ccc(C)cc3)CC2)cc1 | 9.09% (inactive)

Structure (SMILES) | max response, negative = inhibition
O=C(c1ccc(CS(=O)Cc2ccccc2Cl)o1)N1CCN(c2ccccc2)CC1 (stereo not drawn) | 2.17% (inactive)
CC1(C(=O)NS(=O)(=O)c2cccc(OC(F)F)c2)CCN1C(=O)COc1ccc(Cl)cc1 (stereo not drawn) | 0% (inactive)
O=C(Nc1ccccc1)N1CCC(C(=O)N2CCN(Cc3ccccc3)CC2)CC1 | 0% (inactive)
CC1(C(=O)Nc2ccccc2Br)CCN1C(=O)CC1CC1 (stereo not drawn) | 27.1% (inactive)
CCOC(=O)c1cnn2c(SC)ncnc12 | -12.7% (inactive)
CCC(CC)C(C(=O)NC1CCCC1)N1CCN(c2cc(C)nc3ccccc23)CC1 (stereo not drawn) | 14.1% (inactive)
COc1ccc(-c2nc3ccc(Br)cn3c2Cc2ccc(C)cc2)cc1OC | 33.3% (inactive)
Cc1ccc(-c2nc3c(Cl)cc(C(F)(F)F)cn3c2Cc2cccc(Cl)c2)cc1 | 50.6% (inactive)
COc1ccc(NC(=O)CCCOc2ccc(C(C)=O)cc2)cc1S(=O)(=O)N1CCCCC1 | -5.42% (inactive)
O=C(COC(=O)c1ccc(S(=O)(=O)N2CCCCCC2)cc1)Nc1ccccc1C(F)(F)F | -1.68% (inactive)
COCC1CCN(C(=O)C2CCC(=O)N(Cc3cccc(C(F)(F)F)c3)C2)CC1 (stereo not drawn) | -5.12% (inactive)
COc1ccc(NC(=O)COC(=O)C2COc3ccccc3O2)cc1 (stereo not drawn) | -20.1% (inactive)
CCOC(=O)C(C)n1cnc2c(nnn2-c2ccc(F)cc2)c1=O (stereo not drawn) | -1.26% (inactive)
COC(=O)CN1C(=O)C(O)=C(C(C)=O)C1c1ccc([N+](=O)[O-])cc1 (stereo not drawn) | -23.2% (inactive)
Cc1cccc(N(CC(=O)N2CCCC2)S(C)(=O)=O)c1C | -2.72% (inactive)
CC(NC(=S)Nc1ccccc1)C1COc2ccccc2O1 (stereo not drawn) | 1.63% (inactive)
CC(C)CN1C(=O)CN(S(C)(=O)=O)CC1(C)C(=O)NCc1ccccc1 (stereo not drawn) | 18.8% (inactive)
CNC(=O)C[C@H]1C(=O)N(Cc2ccccc2)C[C@@H]1CSC | -17.4% (inactive)
CN(c1cccc(NC(=O)c2ccc(CN3CCc4ccccc4C3)cc2)c1)S(C)(=O)=O | -69.7% (active)
CN(C)C(CNC(=O)c1cc2ccccc2o1)c1ccccc1 (stereo not drawn) | -82.9% (active)

Structure (SMILES) | max response, negative = inhibition
O=C(CCS(=O)(=O)c1cccc2nsnc12)N1CCN(c2ccccc2F)CC1 | 1.65% (inactive)
CN1OC[C@@H]2CN(C(=O)c3ccc(-c4ccccc4)cc3)[C@H](c3ccc(-c4cccc(F)c4)cc3)C[C@@H]21 | -51.6% (active)
Cc1ccc(S(=O)(=O)N(C)C)cc1NC(=O)/C=C/c1cccs1 | -18.2% (inactive)
CCCCCC(=O)N1C[C@H](O)[C@@H](n2cc(COC(=O)c3ccccc3)nn2)C[C@@H]1c1ccc(C)cc1 | 8.87% (inactive)
CCn1cc(C(=O)NCCCN2CCCCCC2)c(=O)c2cc(S(=O)(=O)N3CCc4ccccc4C3)ccc21 | -2.35% (inactive)
COc1ccc([C@@H]2[C@@H]3C(=O)N(C(C)(C)C)C(=O)[C@@H]3[C@]3(Cc4ccccc4)C(=O)N(c4cccc(Br)c4)C(=O)N23)cc1 | 8.03% (inactive)
CCCN1C2CCCC1CC(NC(=O)c1cccc(OC)c1)C2 (stereo not drawn) | 9.66% (inactive)
Cc1ccc(NC(=O)Cn2sc3ccccc3c2=O)cc1 | -0.282% (inactive)
Cc1ccc([C@H]2N[C@]3(CCCN(CC4CCCCC4)C3=O)[C@H]3C(=O)N(Cc4ccccc4)C(=O)[C@@H]23)cc1 | 0.653% (inactive)
COc1ccc(C(C)(O)c2nc(-c3ccc(C)c(C)c3)cs2)cc1 (stereo not drawn) | -20.6% (inactive)
CCc1nc2c(OCCOc3ccccc3)cccn2c1N(C)C(=O)c1ccccc1F | 14.9% (inactive)
O=[N+]([O-])c1cc(Cl)cc(/C=N/NC(=S)Nc2cc(S(=O)(=O)N3CCOCC3)ccc2Cl)c1O | -50.3% (active)
CCOC(=O)[C@]12CCC=C1N(Cc1ccccc1)C(=O)[C@H](CC(=O)N1CCCC1)C2 | -17.7% (inactive)
CC(=O)Nc1ccc(OCC(O)CN2CCN(c3ccccc3Cl)CC2)cc1 (stereo not drawn) | -66.4% (active)
COc1cccc(NC(=O)C2(C)CCN2Cc2ccccc2Cl)c1 (stereo not drawn) | 9.45% (inactive)
CCCNC(=O)C1(C)CCN1C(=O)Cc1ccc(-c2ccccc2)cc1 (stereo not drawn) | -20.6% (inactive)
CC(=O)Nc1cc(-c2cccc(CO)c2)cn2c(-c3cccc(C(F)(F)F)c3)cnc12 | -52.6% (active)
Cc1cc(OCCN2CCCC2)cc(C(C)C)c1 | -86% (active)
